High-throughput results: PubChem, National Center for Advancing Translational Sciences (NCATS)
A selection: hits, their analogues and other compounds. The true share with any hit is near 18%.
TDP1 block = qHTS Assay for Inhibitors of Tyrosyl-DNA Phosphodiesterase (TDP1); Potency, µM (highest dose often 130 µM), for inactives: top-dose activity change, negative = inhibition, most hits filed as inhibitors; Tyrosyl-DNA phosphodiesterase 1 (Homo sapiens), Q9NUW8; 0.28% of 350,000 active; recombinant TDP1, AlphaScreen DNA substrate cleavage; also: nearly all actives have a fitted effect of over 40% in size
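Enzyme-compound mixtures sat 15 min at room temperature, followed by a 5 min reaction with 15 nM final substrate and 10 min with AlphaScreen beads. Recombinant human Tdp1 was used at 1 nM final.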
PLK1 PBD inh = qHTS for Inhibitors of PLK1-PDB (polo-like kinase 1 - polo-box domain): Primary Screen; Plk1 PBD binding of FITC phosphopeptide, fluorescence polarization; Potency, µM, for the others: max response, negative = inhibition, actives largely listed as inhibitors; 2.8% of 360,000 active; AID 720504, 2013; also: series mostly up to about 57 µM; nearly all actives have a fitted effect of over 65% in size
GCN5L2 inh = qHTS Assay for Inhibitors of GCN5L2 | GCN5L2 HAT assay, ThioGlo1 CoA-SH fluorescence | 0.21% of 390,000 active | Potency, µM (series often up to 58.9 µM), without a hit: at the top dose activity change, negative = inhibition, usual class: inhibitors | Histone acetyltransferase KAT2A (Homo sapiens), Q92830
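GCN5L2 (20nM final) in 50mM HEPES, 0.1mM EDTA pH 7.5, 0.01% Tween-20 was preincubated 15 min at room temperature with compound, then given ThioGlo1 (50uM), H3(1-25) peptide (75uM) and acetyl-CoA (70uM); CoA-thiol fluorescence (Ex340/Em540) was read at 0 and 20 min.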
VDR inh = Inhibitors of the vitamin D receptor (VDR): qHTS | AID 504847, 2011 | VDR-SRC2-3 peptide fluorescence polarization, 2 h | Potency, µM, without a hit: max response, negative = inhibition, usual class: inhibitors | 0.93% of 400,000 active
Target sequence (P11473 whole entry, looked up): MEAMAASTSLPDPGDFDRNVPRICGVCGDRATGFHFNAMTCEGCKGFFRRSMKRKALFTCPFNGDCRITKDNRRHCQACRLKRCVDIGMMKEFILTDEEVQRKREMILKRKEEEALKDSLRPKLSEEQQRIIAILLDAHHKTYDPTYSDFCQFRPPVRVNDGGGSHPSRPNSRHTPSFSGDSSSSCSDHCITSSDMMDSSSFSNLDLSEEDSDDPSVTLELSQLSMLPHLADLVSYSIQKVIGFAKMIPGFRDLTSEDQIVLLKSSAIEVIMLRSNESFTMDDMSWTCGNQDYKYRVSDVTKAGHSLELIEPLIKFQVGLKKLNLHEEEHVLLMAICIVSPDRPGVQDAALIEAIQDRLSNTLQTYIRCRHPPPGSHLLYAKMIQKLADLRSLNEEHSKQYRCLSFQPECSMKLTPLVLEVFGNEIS
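Fluorescence polarization assay of small-molecule disruption of VDR binding to coregulator peptide SRC2-3. Compounds and controls pin-transferred, then read after 2 h incubation at ambient room temperature.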
DT40 TDP1 no CPT = qHTS for Inhibitors of human tyrosyl-DNA phosphodiesterase 1 (TDP1): qHTS in cells in absence of CPT; DT40 Tdp1-/- hTDP1 cells, no CPT, ATP luminescence, 48 h; Potency, µM (titrated, usually from 46.2 µM), inactives show at the highest dose activity change, negative = growth inhibition, hits mostly inhibitors; 15% of 420,000 active; AID 686978, 2013; also: nearly all actives have a fitted effect of over 55% in size
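Luminescent ATP content (CellTiter-Glo) served as the growth readout. Knockout chicken DT40 cells expressing human TDP1 were exposed to compounds without camptothecin for a minimum 48 hr at 37 °C.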
DT40 TDP1 CPT = qHTS for Inhibitors of human tyrosyl-DNA phosphodiesterase 1 (TDP1): qHTS in cells in presence of CPT. chicken DT40 Tdp1-/-;hTDP1 cells + 20 nM CPT, ATP luminescence, 48 h. Potency, µM (series often up to 46.2 µM), for inactives: at the highest dose activity change, negative = growth inhibition, actives largely listed as inhibitors. 12% of 420,000 active; also: nearly all actives have a fitted effect of over 55% in size
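Chicken DT40 Tdp1-/- cells stably complemented with human TDP1 were seeded at 400 cells/well in medium containing 20 nM camptothecin, exposed to pin-transferred compounds, and grown at 37 °C for at least 48 hr. Viability was read as ATP luminescence.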
The depositor's hits bear a star; u = inconclusive; x = no result shown; ! = a repeat was not active; [ ] = dose if it differs, or a comment. Calls follow the shape of the dose curve; as a rule, active = well fitted curve in the direction sought with a large enough effect; inconclusive = small, poorly fitted or top-dose-only effect, or another doubt; inactive = no such curve, though single readings can be large; an effect the other way counts as inactive or inconclusive. % is scaled to controls: 0 for no effect and ±100 for the full control effect; potency is read from the fitted curve at half-maximal effect.

SMILES	TDP1 block	PLK1 PBD inh	GCN5L2 inh	VDR inh	DT40 TDP1 no CPT	DT40 TDP1 CPT
COc1cc(C(=O)Nc2ccc(Cl)c(C(F)(F)F)c2)cc(OC)c1OC	-4.7%	1.7%	-9.7%	8.3%	23.1µM*	14.6µM*
COC(=O)c1ccccc1S(=O)(=O)N1CCc2nc(COc3ccccc3)c3c(c2C1)CO[C@@H](C)C3	9.5%[12.3 µM]	x	x	x	x	x
CC1(C(=O)NS(=O)(=O)c2ccc(C#N)cc2)CCN1C(=O)C1(c2ccc(Cl)cc2)CC1 (stereo unspecified)	x	-15.0%	x	x	-7.4%	-25.2%
COc1ccccc1C1CN(CCNC(=O)[C@@H]2CSC(=O)N2)Cc2ccccc2O1 (stereo partly specified)	x	x	x	x	-16.5%	-0.9%[9.04 µM]
C=CCn1c(SCC(=O)N2CCc3ccccc3C2)nc2ccccc2c1=O	4.3%	1.4%	-12.0%	10.6%	18.4µM*	u
Cc1nn(C)c(C)c1CN(C)S(=O)(=O)c1ccc2ccccc2c1	-12.0%[56.1 µM]	-0.3%	0.7%	-1.5%	1.26µM*	2.24µM*
COc1cccc(C(=O)Nc2ncc3c(n2)CC(c2ccc(OC)cc2OC)CC3=O)c1 (stereo unspecified)	4.8%	0.0%	-2.0%	8.0%	4.11µM*	2.91µM*
CC1(C)CC(=O)C=C(NNC(=O)c2ccccc2)C1	0.0%	-8.9%	-2.0%	-21.2%	-13.3%	-1.3%
Cn1cc([N+](=O)[O-])c(C(=O)Nc2ccc(-c3nc4ccccc4[nH]3)cc2)n1	-10.3%	-6.7%	-3.4%	-13.8%	u	5.9%
CCOc1ccccc1NC(=O)c1ccccc1NS(C)(=O)=O	6.9%	-2.3%	-1.0%	0.2%	u	-18.0%
CCOC(=O)c1ccc2c(c1)N(Cc1cc(C)ccc1C)C(=O)c1ccccc1S2(=O)=O	-10.5%	x	-3.6%	4.5%	16.4µM*	u
Cc1cccc(C)c1NC(=O)CN(C)C(=O)C1CCN(c2ncnc3sc(C)c(C)c23)CC1	x	-5.6%	-0.6%	-11.1%	u	u
COc1ccccc1C(=O)Nc1ccc(C(=O)OCc2cc(=O)n3nc(C)sc3n2)cc1	3.8%	x	4.5%	5.9%	u	u
COc1ccccc1Nc1ncc(C(=O)Nc2ccc(OC)c(OC)c2)c2ccccc12	5.9%	-0.7%	-6.4%	-3.3%	16.4µM*!	18.4µM*
N=c1n(CCO)c2ccccc2n1CCOc1ccc(F)cc1	x	x	-7.1%	14.5%	-82.0%	20.6µM*
CCCCNc1c(-c2cccc(SC(C)CC)c2)nc2ccc(Cl)cn12 (stereo unspecified)	-9.8%	0.9%	-19.5%	-16.0%	14.6µM*	16.4µM*
O=C(Nc1ccc(F)c(Cl)c1)c1ccc2sc([C@@H]3O[C@H](CO)[C@H](O)[C@H](O)[C@H]3O)nc2c1	x	-1.6%	x	x	-10.5%	-6.5%
S=C1Cc2ccccc2N1	4.8%	11.9µM*	7.9%	2.24µM*	0.731µM*	0.92µM*
CC(C)(C)C1CCc2c(C(=O)NNC(=O)CCCC(=O)O)csc2C1 (stereo unspecified)	5.1%	-9.5%	4.0%	-4.6%	u	-0.5%
O=[N+]([O-])c1ccccc1N=Nc1c(O)[nH]c2ccc(F)cc12	x	8.7%	x	3.0%	10.2%	13.1%
Cc1ccccc1N=C1c2ccccc2C(=O)C1[N+](=O)[O-] (stereo unspecified)	6.0%	-6.6%	-1.5%	-15.6%	u	-6.6%
COC(=O)c1cc(NC(=O)c2ccc3c(c2)NC(=O)c2ccccc2S3)cc(C(=O)OC)c1	x	x	-8.1%	2.4%	6.51µM*	4.61µM*
COc1ccc(OC)c(NC(=O)c2csnn2)c1	5.7%	x	2.8%	-1.4%	u	u
Cc1cc(C)c2[nH]c(O)c(N=NC(=S)NCC3CCCO3)c2c1 (stereo unspecified)	6.8%	-3.9%	-1.8%	1.6%	6.51µM*	6.51µM*
CN1CC2(Cc3cc([N+](=O)[O-])ccc31)C(=O)OC(C)(C)OC2=O	x	x	x	-13.3%	-21.5%	-7.0%
SMILES	TDP1 block	PLK1 PBD inh	GCN5L2 inh	VDR inh	DT40 TDP1 no CPT	DT40 TDP1 CPT
CN(CC1COc2ccccc2O1)C(=S)NC1CCCCC1 (stereo unspecified)	7.1%	-8.9%	-0.8%	10.1%	u	u
CCCCCCCCCCCCCCCC[n+]1ccc(CC(O)c2c(C)[nH]c3ccccc23)c2ccccc21 (stereo unspecified)	x	x	x	x	1.26µM*	1.58µM*
O=C(O)c1ccc(Cl)c(S(=O)(=O)Nc2cccc(C(=O)Nc3cccc(C(F)(F)F)c3)c2)c1	0.0%	-22.3%	0.0%	-7.0%	-3.0%	-0.3%
O=C(N[C@@H]1C/C=C\C[C@H](CC(=O)N(CCO)Cc2ccccc2)C(=O)NC[C@@H](c2ccccc2)OC1=O)OCC1c2ccccc2-c2ccccc21	-1.1%	2.3%	-16.9%	-5.2%	5.8µM*	6.51µM*
CC(=O)Nc1cccc(Oc2ncnc3scc(-c4ccccc4)c23)c1	2.7%	2.4%	-5.8%	6.4%	10.3µM*	u
CCCc1c(-c2ccc(Cl)cc2)ncn1CCc1ccccc1OC	x	-11.6%	x	x	5.8µM*	6.51µM*
Cc1nc(N2CCN(C(=O)c3cccs3)CC2)c2c3c(sc2n1)CCCC3	3.6%[0.0935 µM]	-13.6%	-2.7%	-22.1%	u	u
N=c1n(CCO)c2ccccc2n1CCOc1ccccc1	3.8%	-8.0%	1.7%	1.6%	u	u
CCCCN(C)CCNC(=O)CN1C(=O)CSc2ccc(S(=O)(=O)N3CCCC3)cc21	0.2%	-4.5%	-2.6%	-7.5%	2.6%	-0.2%
COc1ccc(S(=O)(=O)N2CCC(C(=O)Nc3ccc(S(=O)(=O)N4CCCC4)cc3)CC2)cc1OC	x	1.0%	-1.2%	3.9%	29.1µM*	u
CO[C@H]1C[C@@H]2CC[C@@H](C)[C@@](O)(O2)C(=O)C(=O)N2CCCC[C@H]2C(=O)OC([C@H](C)C[C@@H]2CC[C@@H](O)[C@H](OC)C2)CC(=O)[C@H](C)/C=C(\C)[C@@H](O)[C@@H](OC)C(=O)[C@H](C)C[C@H](C)/C=C/C=C/C=C/1C (stereo partly specified)	13.4%	x	-21.9%	44.7µM*!	0.0092µM*	0.0103µM*
CCS(=O)(=O)N1CCC(C(=O)Nc2ccc3c(c2)CCC3)CC1	2.1%	-2.3%	u	7.4%	-12.5%	-19.3%
CN(C)CCCNS(=O)(=O)c1ccc(-n2nnc3ccccc32)c([N+](=O)[O-])c1	4.4%[0.0935 µM]	-7.5%	1.1%	-2.0%	u	u
O=C(COc1ccc2ccc(=O)oc2c1)Nc1cccc(S(=O)(=O)N2CCCCC2)c1	-2.6%[56.1 µM]	-4.1%	-9.0%	-0.4%	11.6µM*	u
